Experimental findings from PubChem BioAssay (NCI) are described below.

The panel holds about 83,000 compounds, 20% with a hit somewhere; the sample as a whole holds those more often.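 96-well plates, one dose, 48 hours. Percent growth reported; active if below 10.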 A number with no mark means an inactive call. Calls of active or inactive are those of the source.

In the assay the test system is BT-549 breast. The assay can be described thus: NCI-60 one-dose screen, 48 h (100 = growth as untreated, 0 = no growth, -100 = all killed). The following applies: 10 µM unless noted. As to the method:
Growth inhibition of the BT-549 human tumor cell line is measured as a screen for anti-cancer activity. Cells are grown in 96 well plates and exposed to the test compound for 48 hours. Compounds are tested at a single concentration, which is 10^-5 M for most compounds. The reported endpoint is percent growth (GI% or GIPRCNT), where numbers from 0 - 100% represent growth inhibition, and numbers from -100% - 0 represent cell death. For example, a value of 40 represents 60% growth inhibition. A value of 0 means no net growth occurred over the course of the experiment. A value of -40 indicates 40% of cells at the beginning of the experiment died by the end of the experiment. A value of -100 means all cells are dead at the end of the experiment.
NCI-60 Human Tumor Cell Lines Screen was performed using the standard one-dose NCI protocol, which is described in more detail at https://dtp.cancer.gov/discovery_development/nci-60/default.htm.
Compounds with GIPRCNT values below 10 were considered active. Activity score was based on GIPRCNT using the following formula: […]
Score is 0 for GIPRCNT values of 100 or above, 50 for GIPRCNT values of 0, and 100 for GIPRCNT values of -100.
Take `Cc1c(-n2nnc(-c3nc4ccccc4s3)c2N)c(=O)n(-c2ccccc2)n1C`: the growth was 107%.
Regarding `CN(CCn1sc(=O)n(Cc2ccccc2)c1=O)Cc1ccc2c(Cl)cc(Cl)c(O)c2n1`, the growth was 70.5%.
For the compound `COc1cc(CNS(=O)(=O)c2ccc(C)cc2)ccc1OCc1cn(-c2ccc(Br)cc2)nn1`, the growth was 110%.
For `COc1ccc(C(=S)N2CCN(c3ccccc3Cl)CC2)cc1OC` the value was 90.6%.
Then `Cc1cc(Cl)ccc1NC(=O)c1cc2ccccc2cc1O`, with 26.6%; and `CCOC(=O)c1c2c(n3ccc(C)cc13)C(=O)c1ccccc1C2=O`, with 77.2%; and `CCN1CCN(c2cc(C(=O)Nc3nc(-c4cc(OC)c(OC)c(OC)c4)cs3)cc(C(F)(F)F)c2)CC1`, with 75.2%.
Turning to `N=C(N)c1ccc(-c2ccc(-c3ccc(Cl)cc3)s2)nc1`, the growth was 98%.
With `Clc1ccc(Nc2nnc(COc3ccccc3)c3ccccc23)cc1`, the growth is -9.97% (active).
For `COc1ccc(-c2csc(NC(=O)CSc3nc(-c4ccccc4)cc(=O)[nH]3)n2)cc1` the value was 8.89% (active); for `C#CCn1cnc2c(Nc3cccc(NC(=O)C=C)c3)ncnc21`, 71.5%; for `CCCNC(=O)Oc1ccc(/C(=C(/C)Cc2ccc(OC)cc2)c2ccc(OCCCN(C)C)cc2)cc1`, 91.6%.
For `Cn1cc(-c2nc(-c3c[nH]c4ccncc34)cs2)c2ccccc21` the value was 84.4%; for `Cn1c(-c2ccc(Br)cc2)c(O)c(=O)c2c(F)cccc21`, 70.6%; for `Cc1ccc(Sc2oc(-c3ccc(C)cc3)nc2[P+](c2ccccc2)(c2ccccc2)c2ccccc2)cc1`, -30.9% (active).
Consider `CN(C)Cc1ccc(NC(=O)c2cncc(C#Cc3cnc(N)c4ncccc34)c2)cc1F`, for which the growth was 132%.
For `NC(=O)CCC(C(=O)O)N1C(=O)c2ccc(O)cc2C1=O` (stereo not given) the value was 101%.
Consider `O=C(NNc1nccc(Nc2ccc(S(=O)(=O)Nc3ccncc3)cc2)n1)c1ccccc1`, for which the growth is 89.5%.
Turning to `Cc1ccccc1NC(=O)c1sc2nc(C)c(C(=O)/C=C/c3ccccc3)cc2c1N`, the growth was 21.5%.
Turning to `CCCCCCCCCCCCCCCCCCOc1ccccc1CC(=O)NCC[N+]1(C)CCCC1`, the growth is 67.2%.
With `O=C(NCCCN1CCOCC1)c1cccc(N2C(=O)/C(=C/c3ccc(F)cc3)SC2=S)c1`, the growth was 96.8%.
Then `COc1cc(/C=C/C(=O)c2cccc(Nc3nc(Nc4ccccc4)nc(Nc4ccccc4)n3)c2)cc(OC)c1OC`, with 64.2%.
For `COC(=O)c1ccc2c(c1)C(=O)c1c-2n(CCCN)c(=O)c2cc([N+](=O)[O-])ccc12`, the growth is -100% (active).
For `CCCC(=O)NC(c1ccc2c(c1)OCO2)c1ccc2cccnc2c1O` (stereo not given) the value was 34.6%.
For `Fc1cc(F)cc(C(c2c[nH]c3ccccc23)c2c[nH]c3ccccc23)c1` the value was 135%; for `CC(=O)N(N=Nc1ccccc1)c1cccc2ccccc12`, 69.5%; for `COc1ccc(CC(C#N)c2cc3ccccc3[nH]2)cc1` (stereo not given), 92.8%.
For `Cc1ccc(-c2nc(N3CCNCC3)c3oc(-c4ccccc4)nc3n2)cc1` the value was 85.1%.
As for `Cc1ccc(-n2c(=S)[nH]c3sc4c(c3c2=O)CCC(=O)C4)cc1`, the growth is 59.9%.
As for `Cc1ccc(S(=O)(=O)N2CCCC2CO)cc1` (stereo not given), the growth was 86.6%.
Then `CC(C)N1CN2C(=S)NC3C2N(C1)C(=S)N3C` (stereo not given), with 124%.
Then `N#CC1=C(c2ccc(Cl)cc2)Nc2c(c(-c3ccc(Cl)cc3)nn2-c2ccccc2)C12C(=O)Nc1ccc(Cl)cc12` (stereo not given), with 31.7%; and `COC(=O)c1c2c(c(C)[n+]([O-])c1C)C(=O)C(NCc1ccc(Cl)cc1)=CC2=O`, with 77.9%; and `O=C(CSc1nc(-c2ccccc2)[nH]c1S(=O)(=O)c1ccccc1)NC1CC1`, with 105%.
For `CCCC(O)Cn1ncc(C(=O)OCC)c1NC(=O)NCc1ccccc1F` (stereo not given) the value was 90.2%; for `CCn1c(=S)[nH]c2c(=O)n(C)c(=O)n(C)c21`, 92.6%; for `CCCCCC(=O)OCC(=O)O[C@@H]1C[C@]2(C(C)C)O[C@@]1(C)[C@@H]1CC[C@@H](C)[C@H]1[C@@H]2OC(=O)/C=C/c1ccccc1`, 12.6%.
Consider `CC(C)(C)[Si](C)(C)O[C@H]1C(=O)C=CN2CC=C[C@@H]12`, for which the growth was 137% [100 µM].
For `Cc1cnc(C(=O)NNc2nc3sc4c(c3c(=O)n2C)C(C)CCC4)cn1` (stereo not given) the value was 25.8%; for `COC(=O)/C=C1/SC(=Nc2ccc(C)cc2)N(CCc2c[nH]c3ccc(O)cc23)C1=O`, 9.38% (active).
